The source of these data is publication PMC5700166.

This assay deals with T1, GST-Nv-NF-kB (Ser allele) (Nematostella vectensis, UniProt A7UNT2 2-411).
T1 sequence: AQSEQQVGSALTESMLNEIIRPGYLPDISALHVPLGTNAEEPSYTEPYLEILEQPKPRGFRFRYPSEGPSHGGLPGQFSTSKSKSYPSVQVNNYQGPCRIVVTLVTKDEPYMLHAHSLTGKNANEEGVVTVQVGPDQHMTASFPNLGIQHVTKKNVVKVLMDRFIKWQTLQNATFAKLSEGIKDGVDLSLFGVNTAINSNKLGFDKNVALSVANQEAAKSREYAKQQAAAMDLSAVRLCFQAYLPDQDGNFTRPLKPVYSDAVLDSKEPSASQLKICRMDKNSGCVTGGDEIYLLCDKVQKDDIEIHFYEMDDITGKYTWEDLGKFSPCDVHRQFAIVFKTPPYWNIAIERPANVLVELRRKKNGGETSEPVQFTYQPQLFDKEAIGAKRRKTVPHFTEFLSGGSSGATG
As to the kind of experiment: protein-binding microarray (PBM); PBM: ~300 nM protein, 6 mM HEPES pH 7.8, 80 mM KCl, 0.5 mM EDTA, 0.5 mM EGTA, 6% glycerol, 35 ng/ul poly-dIdC, 1% milk, 1 h, room temperature; Ap Aiptasia and Nv Nematostella (sea anemones) / Co Capsaspora / Aq Amphimedon (sponge) / Dm Drosophila / Hu human; RHD is the Rel homology domain; high values mean tight binding. As to conditions: dsDNA, one strand shown.
Turning to “CCGATTAACATCAAATCACCCCCTGATGTTAATCGGGTCTTGATTCGCTTGACGCTGCTG”, the binding signal was 5.42 z-score.
“CCGATTAACATCAAAGTACCCCCTGATGTTAATCGGGTCTTGATTCGCTTGACGCTGCTG” yielded a binding signal of 5.79 z-score.
“CCGATTAACATCACGGGGGGTAATGATGTTAATCGGGTCTTGATTCGCTTGACGCTGCTG” returned a binding signal of 2.9 z-score.
Turning to “CCGATTAACATCAAAAAACCGTTTGATGTTAATCGGGTCTTGATTCGCTTGACGCTGCTG”, the binding signal turned out to be 2.22 z-score.
On to “CCGATTAACATCAGGGGAGCACCTGATGTTAATCGGGTCTTGATTCGCTTGACGCTGCTG”, for which the binding signal came out at 3.94 z-score.
“CCGATTAACATCAGGCAAGTCCCTGATGTTAATCGGGTCTTGATTCGCTTGACGCTGCTG”: the binding signal came to 3.07 z-score.
In the case of “CCGATTAACATCAAAGGTCCCCCTGATGTTAATCGGGTCTTGATTCGCTTGACGCTGCTG” it was 4.32 z-score; in that of “CCGATTAACATCAGAAAATCCCATGATGTTAATCGGGTCTTGATTCGCTTGACGCTGCTG”, 3.29 z-score; in that of “CCGATTAACATCACTGGGAATTCTGATGTTAATCGGGTCTTGATTCGCTTGACGCTGCTG”, 3 z-score.
“CCGATTAACATCACCGGAATTCCTGATGTTAATCGGGTCTTGATTCGCTTGACGCTGCTG” gave a binding signal of 1.56 z-score.
Turning to “CCGATTAACATCAGGGATTTTCATGATGTTAATCGGGTCTTGATTCGCTTGACGCTGCTG”, the binding signal amounted to 4.23 z-score.
For “CCGATTAACATCAAGCGTTTCCCTGATGTTAATCGGGTCTTGATTCGCTTGACGCTGCTG”, the binding signal was 3.6 z-score.
Sequence “CCGATTAACATCAGGACGTTCCCTGATGTTAATCGGGTCTTGATTCGCTTGACGCTGCTG” had a binding signal of 1.14 z-score.
Regarding “CCGATTAACATCAAAACAATCCCTGATGTTAATCGGGTCTTGATTCGCTTGACGCTGCTG”, the binding signal was 1.53 z-score.
